From PubChem BioAssay
Calls of active or inactive are those of the source.

Tests used:
Albumin (Bos taurus) = Albumin (Bos taurus) (UniProt P02769); assay: compounds binding labelled BSA control protein – biochemical, small-molecule microarray, Alexa647 label, 635/667 nm fluorescence, artefact control for SMM control protein annotation, profiling panel (AID 1118); conditions: BSA-A647 binding, fluorescence 635 nm, higher = more signal;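 further: score merges 667 nm emission intensity and signal-to-noise per printed compound spot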
[1] = probe aXIP binding to arrayed compounds – biochemical, NeuroSMM set, 635/667 nm fluorescence, primary screen (AID 1119); conditions: small-molecule microarray, higher = more signal, called active from +8 up or from −8 down;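 further: probe is the protein aXip251-270 applied at 1 µg/mL to compound-printed slides; binding of probe to printed compounds measured as 667 nm fluorescence plus signal to noise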
[2] = probe aNOTCH3 binding on compound microarray – biochemical, small-molecule microarray, 635/667 nm fluorescence, primary screen (AID 1120); conditions: higher = more signal;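 further: probe is a biotin-tagged antibody raised against NOTCH3 rather than NOTCH3 protein; score merges spot fluorescence near 667 nm with spot signal to noise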
[3] = probe aNOTCH2 binding on compound microarray – biochemical, small-molecule microarray, 635/667 nm fluorescence, primary screen (AID 1121); conditions: higher = more signal;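 further: score merges feature fluorescence read at 667 nm with its signal to noise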
[4] = molecular target: Carbonic anhydrase 2 (Homo sapiens) (UniProt P00918); assay: compounds binding carbonic anhydrase 2 – biochemical, small-molecule microarray, Alexa647-labelled CAII, profiling panel (AID 1122); conditions: CAII-A647 binding fluorescence, higher = more signal
[5] = COS7 lysate on small-molecule microarray, probe aHis, 635 nm (AID 1123); conditions: COS7 cell lysate, fluorescence, higher = more signal;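 further: z-score combines 667nm fluorescence intensity with signal-to-noise per printed compound spot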
[6] = probe aLAP1 signal on lysate-treated microarray – cell lysate, small-molecule microarray, COS7 lysate, primary screen (AID 1124); conditions: probe aLAP1, fluorescence, higher = more signal;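 further: lysate comes from COS7 cells expressing LAP1 and is applied at 0.3 µg/mL; score merges spot fluorescence near 667 nm with signal-to-noise over triplicate slides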
Sam68 (KHDRBS1) = assay: compounds binding KHDRBS1 protein – biochemical, small-molecule microarray, 635 nm fluorescence, primary screen (AID 1125); conditions: higher = more signal;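 further: score merges 667 nm channel intensity with signal to noise over triplicate slides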
[7] = tested on: Chordin-like protein 2 (CHRDL2); assay: compounds binding chordin-like 2 – biochemical, small-molecule microarray, 635 nm fluorescence, primary screen (AID 1126); conditions: fluorescence 635 nm, higher = more signal;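 further: printed compound slides probed with Chrdl2 protein at 4 µg/mL for 1 h at 4 C; score merges 667 nm emission intensity with signal to noise over three replicate slides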
[8] = molecular target: Concanavalin-A (Canavalia ensiformis) (UniProt P02866); assay: compounds binding concanavalin A lectin – biochemical, small-molecule microarray, Alexa647 label, 635 nm, artefact control for SMM control protein annotation, primary screen (AID 1127); conditions: ConA-A647 binding fluorescence, higher = more signal;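 further: z combines 667 nm emission intensity with signal-to-noise across three replicate slides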
[9] = compounds binding Alexa647 anti-His antibody – biochemical, small-molecule microarray, 635 nm fluorescence, artefact control for SMM control protein annotation, primary screen (AID 1128); conditions: higher = more signal;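 further: score merges feature fluorescence with signal-to-noise for each printed compound spot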
[10] = tested on: Human papillomavirus type 1a E7 protein (residues 1-88); assay: HPV1a E7 small-molecule binders, primary screen, biochemical, small-molecule microarray, residues 1-88, 635 nm (AID 1129); conditions: small-molecule microarray binding, fluorescence 635 nm; higher = more signal
[11] = molecular target: Focal adhesion kinase 1 (Homo sapiens) (UniProt Q05397); assay: PTK2 protein binding on printed compound slides – biochemical, small-molecule microarray, 635/667 nm fluorescence, BSA, DTT, primary screen (AID 1130); conditions: 635 nm fluorescence, higher = more signal;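 further: composite of spot emission at 667 nm and signal to noise over triplicate slides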
[12] = tested on: Fibrinogen (Alexa647-labelled); assay: Alexa647-fibrinogen binding to printed small molecules – biochemical, small-molecule microarray, 635/667 nm fluorescence, artefact control for SMM control-protein annotation, profiling panel (AID 1131); conditions: fibrinogen-A647 binding fluorescence, higher = more signal;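 further: z-score merges 667 nm fluorescence with per-spot signal-to-noise over triplicate slides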
[13] = molecular target: Follistatin (Homo sapiens) (UniProt P19883); assay: FST protein binding to printed compounds – biochemical, small-molecule microarray, 635/667 nm fluorescence, primary screen (AID 1132); conditions: 635 nm fluorescence, higher = more signal
[14] = molecular target: Fibroblast growth factor 2 (Homo sapiens) (UniProt P09038); assay: basic fibroblast growth factor binding to printed compounds – biochemical, small-molecule microarray, 635/667 nm fluorescence, primary screen (AID 1133); conditions: FGF2, fluorescence 635/667, higher = more signal
[15] = JC-1 mitochondrial potential readout, lung cancer cells – cell-based, A549, JC-1 fluorescence, basal, 24 h, 100 nL, profiling panel (AID 1138); conditions: higher = more signal;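 further: A549 lung adenocarcinoma cells under basal conditions with no added stimulus; test concentration not given here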
Lefty1 = Lefty1 protein binding to printed compounds – biochemical, small-molecule microarray, 635/667 nm fluorescence, primary screen (AID 1139); conditions: fluorescence 635/667, higher = more signal
[16] = tested on: wheat germ agglutinin (Triticum aestivum), Alexa647-labelled; assay: Alexa647-WGA lectin binding to printed small molecules – biochemical, small-molecule microarray, 635/667 nm fluorescence, artefact control for SMM control-protein annotation, profiling panel (AID 1140); conditions: WGA-A647 binding, 635 nm fluorescence, higher = more signal;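 further: score merges 667 nm feature emission with signal to noise over triplicate slides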
[17] = molecular target: Luciferin 4-monooxygenase (Photinus pyralis) (UniProt P08659); assay: inhibition of purified Photinus pyralis luciferase – biochemical, luminescence, purified enzyme, 2006 set, primary screen (AID 1141); conditions: purified firefly luciferase, SteadyGlo luminescence, 30 min; higher = more signal, called active from +8 up or from −8 down;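 further: cell-free assay with purified firefly luciferase at 100 ng per well in PBS; test concentration not given here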
Sequence of Luciferin 4-monooxygenase (Photinus pyralis) (P08659 whole entry, looked up): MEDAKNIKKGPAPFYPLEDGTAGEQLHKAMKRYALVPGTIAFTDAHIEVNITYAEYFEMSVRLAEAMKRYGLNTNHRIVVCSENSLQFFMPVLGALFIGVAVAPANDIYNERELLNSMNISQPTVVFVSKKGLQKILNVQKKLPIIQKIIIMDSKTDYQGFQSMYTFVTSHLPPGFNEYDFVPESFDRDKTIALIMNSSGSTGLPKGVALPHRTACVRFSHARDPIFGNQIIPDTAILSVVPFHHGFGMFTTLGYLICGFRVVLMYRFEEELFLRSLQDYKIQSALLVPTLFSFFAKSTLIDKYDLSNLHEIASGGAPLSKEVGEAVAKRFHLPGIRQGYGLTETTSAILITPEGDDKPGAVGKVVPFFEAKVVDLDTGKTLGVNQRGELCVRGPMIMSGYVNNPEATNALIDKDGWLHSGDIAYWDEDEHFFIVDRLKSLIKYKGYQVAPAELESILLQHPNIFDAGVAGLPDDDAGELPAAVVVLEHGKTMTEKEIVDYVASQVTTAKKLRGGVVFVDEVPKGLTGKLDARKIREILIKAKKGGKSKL

Sequence of Concanavalin-A (Canavalia ensiformis) (P02866 whole entry, looked up): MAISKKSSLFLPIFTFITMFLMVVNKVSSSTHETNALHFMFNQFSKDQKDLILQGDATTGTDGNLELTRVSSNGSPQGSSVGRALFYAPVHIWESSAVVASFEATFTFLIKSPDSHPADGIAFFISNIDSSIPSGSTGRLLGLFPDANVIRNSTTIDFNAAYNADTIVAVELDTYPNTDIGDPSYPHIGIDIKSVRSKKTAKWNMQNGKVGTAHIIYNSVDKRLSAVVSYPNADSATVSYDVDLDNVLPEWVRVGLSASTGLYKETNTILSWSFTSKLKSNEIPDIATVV
Sequence of Albumin (Bos taurus) (P02769 whole entry, looked up): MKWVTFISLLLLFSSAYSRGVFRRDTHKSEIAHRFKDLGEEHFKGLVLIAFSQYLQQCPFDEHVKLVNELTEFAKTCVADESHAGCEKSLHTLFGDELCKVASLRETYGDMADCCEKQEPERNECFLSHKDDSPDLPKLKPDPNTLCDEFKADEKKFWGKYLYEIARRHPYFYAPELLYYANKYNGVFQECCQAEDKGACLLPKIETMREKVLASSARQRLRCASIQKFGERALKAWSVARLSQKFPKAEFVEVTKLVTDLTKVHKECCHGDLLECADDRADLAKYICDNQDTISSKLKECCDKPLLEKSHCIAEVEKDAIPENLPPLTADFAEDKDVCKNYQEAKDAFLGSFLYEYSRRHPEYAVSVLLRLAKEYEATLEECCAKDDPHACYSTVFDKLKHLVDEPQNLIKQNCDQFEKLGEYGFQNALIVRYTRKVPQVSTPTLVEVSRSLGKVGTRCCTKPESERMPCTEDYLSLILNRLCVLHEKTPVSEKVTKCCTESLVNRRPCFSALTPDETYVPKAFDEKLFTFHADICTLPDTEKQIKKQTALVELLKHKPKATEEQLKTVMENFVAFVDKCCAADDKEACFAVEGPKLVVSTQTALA
Sequence of Follistatin (Homo sapiens) (P19883 whole entry, looked up): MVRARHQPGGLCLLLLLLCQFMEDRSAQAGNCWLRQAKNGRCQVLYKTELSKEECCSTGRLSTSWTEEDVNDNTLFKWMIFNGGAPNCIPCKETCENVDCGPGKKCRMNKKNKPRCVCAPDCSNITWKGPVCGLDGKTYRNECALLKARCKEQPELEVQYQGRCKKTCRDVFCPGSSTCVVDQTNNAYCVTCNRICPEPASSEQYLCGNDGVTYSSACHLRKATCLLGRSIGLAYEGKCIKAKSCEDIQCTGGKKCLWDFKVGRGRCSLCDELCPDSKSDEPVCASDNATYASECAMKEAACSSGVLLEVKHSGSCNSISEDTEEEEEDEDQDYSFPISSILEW
Sequence of Focal adhesion kinase 1 (Homo sapiens) (Q05397 whole entry, looked up): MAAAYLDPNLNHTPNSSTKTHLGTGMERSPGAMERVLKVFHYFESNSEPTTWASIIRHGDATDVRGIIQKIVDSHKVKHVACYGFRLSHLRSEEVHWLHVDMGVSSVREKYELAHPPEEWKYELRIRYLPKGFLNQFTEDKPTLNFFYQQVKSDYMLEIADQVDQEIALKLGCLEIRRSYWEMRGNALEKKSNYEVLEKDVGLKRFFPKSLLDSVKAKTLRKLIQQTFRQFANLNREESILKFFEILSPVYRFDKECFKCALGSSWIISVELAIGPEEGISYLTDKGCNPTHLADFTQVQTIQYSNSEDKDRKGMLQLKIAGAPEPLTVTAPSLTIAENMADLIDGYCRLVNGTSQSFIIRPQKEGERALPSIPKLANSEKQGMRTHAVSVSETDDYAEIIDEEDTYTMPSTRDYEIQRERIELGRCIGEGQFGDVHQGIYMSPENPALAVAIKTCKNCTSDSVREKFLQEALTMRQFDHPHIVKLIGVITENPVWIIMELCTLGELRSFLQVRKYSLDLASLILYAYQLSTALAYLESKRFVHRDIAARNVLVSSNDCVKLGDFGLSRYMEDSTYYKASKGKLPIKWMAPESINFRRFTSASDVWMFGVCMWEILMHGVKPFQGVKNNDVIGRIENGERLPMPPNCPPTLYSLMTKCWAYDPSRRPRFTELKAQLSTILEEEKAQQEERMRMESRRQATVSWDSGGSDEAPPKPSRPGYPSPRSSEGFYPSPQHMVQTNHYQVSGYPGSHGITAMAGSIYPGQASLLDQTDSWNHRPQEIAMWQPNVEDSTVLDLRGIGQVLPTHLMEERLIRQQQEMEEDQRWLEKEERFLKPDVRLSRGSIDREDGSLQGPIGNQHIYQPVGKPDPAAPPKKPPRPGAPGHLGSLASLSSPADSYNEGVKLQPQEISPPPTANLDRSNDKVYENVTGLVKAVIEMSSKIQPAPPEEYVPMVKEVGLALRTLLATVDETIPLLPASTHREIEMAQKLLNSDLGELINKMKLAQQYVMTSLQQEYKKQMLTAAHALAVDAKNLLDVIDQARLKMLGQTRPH
Sequence of Fibroblast growth factor 2 (Homo sapiens) (P09038 whole entry, looked up): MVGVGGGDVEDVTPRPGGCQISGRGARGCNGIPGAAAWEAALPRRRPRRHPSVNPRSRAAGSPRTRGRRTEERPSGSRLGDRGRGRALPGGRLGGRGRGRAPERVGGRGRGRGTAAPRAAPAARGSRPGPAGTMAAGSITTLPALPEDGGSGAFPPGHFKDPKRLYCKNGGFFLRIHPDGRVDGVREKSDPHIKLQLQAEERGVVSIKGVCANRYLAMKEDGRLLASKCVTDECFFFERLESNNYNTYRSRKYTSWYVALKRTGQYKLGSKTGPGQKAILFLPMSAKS

| Compound | composite z-score (Albumin (Bos taurus)) | composite Z-score [1] | composite z-score [2] | composite z-score [3] | composite z-score [4] | composite z-score [5] | composite z-score [6] | composite z-score (Sam68 (KHDRBS1)) | composite z-score [7] | composite z-score [8] | composite z-score [9] | composite z-score [10] | composite z-score [11] | composite z-score [12] | composite z-score [13] | composite z-score [14] | z-score [15] | composite z-score (Lefty1) | composite z-score [16] | z-score [17] |
| --- | --- | --- | --- | --- | --- | --- | --- | --- | --- | --- | --- | --- | --- | --- | --- | --- | --- | --- | --- | --- |
| CN1C(=O)C2C=CC(C(O)c3cccc(O)c3)N(Nc3ccccc3)C2C1=O (stereo not given) | 0.976 | 0.501 (inactive) | 0.17 | -0.14 | 0.552 | 0.247 | -0.279 | -0.172 | -0.246 | 0.312 | 0.71 | 0.545 | 0.214 | 0.441 | 0.214 | -0.191 | 1.19 | 0.152 | 0.275 | 0.991 (inactive) |
| COCCOC(=O)N1C(=O)[C@@]2(c3cc(C#CCC(C(=O)OC)C(=O)OC)ccc31)[C@H](C(=O)N1CCc3cc(OC)c(OC)cc3C1)[C@H]1C(=O)O[C@H](c3ccccc3)[C@H](c3ccccc3)N1[C@@H]2c1ccc(OCCO)cc1 | -0.525 | 0.654 (inactive) | 0.15 | -0.0357 | 0.357 | 1.2 | 0.519 | 1.29 | 0.837 | 1.11 | 2.19 | 1.2 | 0.497 | 0.783 | 1.31 | 1.45 | -1.04 | 1.02 | 0.519 | -1.25 (inactive) |
| CCCCC(=C=CC[C@@H](O)c1ccccc1OCCO)C[C@@H](O)COCc1ccccc1 | 0.338 | -0.0202 (inactive) | -0.281 | -0.148 | 0.47 | 1.95 | 0.207 | 0.471 | -0.893 | -0.525 | 0.0168 | -0.399 | 0.577 | 0.479 | 0.271 | 0.668 | 0.995 | 0.0842 | 0.0771 | -2.59 (inactive) |
| COCCOC(=O)N1C(=O)[C@@]2(c3cc(C#Cc4ccc(OC)cc4)ccc31)[C@H](C(=O)Nc1nc3ccccc3s1)[C@H]1C(=O)O[C@H](c3ccccc3)[C@H](c3ccccc3)N1[C@@H]2c1ccc(O)cc1 | 0.374 | 0.364 (inactive) | 0.214 | -0.118 | -0.111 | 1.91 | 0.171 | 1.33 | 0.576 | 1.16 | -0.0507 | 1.13 | 0.0931 | 0.965 | 1.29 | 1.09 | -2.26 | 1.18 | 0.927 | -0.0504 (inactive) |
| CCCC[C@@H]1C[C@H]1[C@@H](NC(=O)c1ccccc1)c1ccc(C(F)(F)F)cc1 | -0.0844 | -0.157 (inactive) | 0.0562 | -0.0698 | 0.009 | -0.511 | -0.134 | -1.5 | -1.15 | -0.917 | 0.581 | -0.551 | -0.0796 | -2.43 | -1 | -1.19 | -0.0527 | -0.549 | -0.331 | 0.286 (inactive) |
| CCCCCCc1nc(C2CC2)cc2c1[Si](C(C)C)(C(C)C)OC2 | -0.858 | 0.289 (inactive) | -0.197 | -0.176 | -0.513 | -0.535 | -0.0031 | -0.826 | -0.463 | -0.334 | -1.08 | -1.14 | -0.295 | 0.691 | -0.706 | -0.644 | -1.37 | -0.568 | -0.222 | 0.766 (inactive) |
| COCCOC(=O)N1C(=O)[C@@]2(c3cc(C#CC4(O)CCCCCC4)ccc31)[C@H](c1ccc(O)cc1)N1[C@H](c3ccccc3)[C@H](c3ccccc3)OC(=O)[C@H]1[C@@H]2C(=O)NC[C@H](O)c1ccccc1 | 0.179 | 0.534 (inactive) | -0.0133 | 0.0296 | 0.522 | 2.46 | 1.46 | 1.3 | 0.97 | 1.02 | 0.496 | 1.16 | 0.987 | 0.87 | 1.26 | 1.64 | -0.939 | 1.28 | 0.733 | -0.001 (inactive) |
| CC(C)C(CO)N1C(=O)[C@@H]2C3C(=O)OCCC/C=C\[C@H]3OC23C=CCN(C(C)(C)C)C(=O)[C@@H]13 (stereo not given in full) | -0.632 | -0.115 (inactive) | -0.304 | -0.156 | 0.815 | -0.12 | -0.281 | -0.142 | -0.438 | -1.47 | -0.539 | -0.768 | -0.147 | -2.19 | -0.895 | -0.363 | -0.0938 | -0.404 | -1.04 | -0.197 (inactive) |
| CC(C)[Si](C#CCCCC#N)(O[C@H](c1ccccc1)c1cn([C@H](CO)Cc2ccccc2)nn1)C(C)C | 0.992 | 0.727 (inactive) | -0.15 | -0.161 | 0.456 | 0.605 | 0.936 | 1.11 | -0.006 | 1.16 | -0.135 | 1.12 | 0.26 | 0.975 | 1.14 | 0.812 | 0.162 | 0.385 | 0.231 | -0.175 (inactive) |
| C=C(COC)C(=O)CC[C@@H](OC(=O)c1cccnc1)c1ccc(OCCO)cc1 | -0.283 | 0.517 (inactive) | 0.176 | 0.0362 | 0.751 | 1 | 0.211 | 0.629 | 1.12 | 0.388 | 0.282 | 0.659 | -0.157 | 0.108 | 1.4 | 1.78 | 0.822 | 1.21 | 0.237 | -3.79 (inactive) |
| COC(=O)[C@@]1(Cc2ccccc2N=[N+]=[N-])N=C(c2ccc(OCCCO)cc2)O[C@H]1c1ccccc1N=[N+]=[N-] | -0.908 | 0.332 (inactive) | 0.149 | 0.0977 | 0.355 | 1.44 | 0.494 | 0.996 | 0.456 | 0.851 | 1.08 | 1.14 | 0.909 | 0.605 | 1.27 | 0.933 | 2.85 | 0.119 | 0.767 | -5.01 (inactive) |
